Shown are actives, neighbours in structure and some others; about 0.78% of the full set was active somewhere.
3CLpro inhibitor – SARS-CoV 3CLpro protease inhibition; P0C6X7; 290,000 compounds, 0.14% hits; recombinant SARS-CoV 3CLpro, quenched FRET peptide cleavage; inhibition, % at 6 µM; in the data active means inhibition above about 12%
BJeLR lethal – kills HRASV12-expressing BJeLR cells | BJeLR (HRASV12) viability, CellTiter-Glo ATP luminescence, 48 h | 300,000 compounds, 0.17% hits | inhibition, % (no concentration beside the values); in the data active means inhibition above about 50%
SSB-PriA inh – inhibitors of Klebsiella pneumoniae PriA binding to SSB C-terminal tail; AlphaScreen SSBct-PriA binding, biotinylated peptide; inhibition, % at 33 µM; 430,000 compounds, 0.6% hits; AID 1272365; in the data active means inhibition mostly above about 37%, no sharp cut-off; inactive means mostly below about 20%;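 further: plate controls were negative control peptide for no effect and reference peptide for full effect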
Numbers without * were called inactive; / = no result given; ! = not active in a repeat.

SMILES | 3CLpro inhibitor | BJeLR lethal | SSB-PriA inh
COc1ccc(-c2cc(OCC(=O)Nc3ccc4c(c3)OCO4)c3ccccc3n2)cc1 | / | / | 8
Cc1cc(C)nc(NC(=O)NCCCSc2nc3ccccc3o2)n1 | / | / | -4
Cc1ccc(C)c(OCC(=O)Nc2cccc(S(=O)(=O)NC3=NCCCCC3)c2)c1 | -5 | 2 | 49*
COc1ccc(C=NNc2cc(C)nc3ccc(OC)cc23)c(OC)c1 | / | / | 41*
C/C(=N\Nc1nc2ccccc2[nH]1)c1ccc2c(c1)OCCO2 | 0 | -4 | /
COc1ccccc1C(O)Cn1cc(C(=O)NC2CCc3ccccc32)nn1 (stereo unspecified) | / | / | 9
C1=C(c2sc3ccccc3c2-c2ccc(OCCN3CCOCC3)cc2)CCCC1 | / | / | 41*
Fc1ccc(Nc2nc(N3CCOCC3)nc(N3CCOCC3)n2)cc1 | 0 | -8 | -1
CC1(C(=O)O)Cc2ccc(Cl)cc2C(=O)O1 (stereo unspecified) | / | / | -1
O=C(O)CN1CCCCCC1 | / | / | -15
O=C(CSc1ccc(-c2ccccn2)nn1)Nc1ccc(F)cc1F | 5 | 1 | 11
CCCN(Cc1ccsc1)C(=O)C(C)Oc1ccccc1 (stereo unspecified) | / | / | -5
CC(=NNC(=O)C1COc2ccccc2O1)c1ccccn1 (stereo unspecified) | / | / | 61*
CN1CCc2cc(C(CNC(=O)Nc3cccs3)N3CCOCC3)ccc21 (stereo unspecified) | / | / | 20
COc1ccc(Nc2nc(N3CCCC3)c3ccccc3n2)cc1 | -4 | 11 | 35*
Cc1sc2cc3c(c(C(=O)c4ccccc4)[n+]2c1C)-c1cccc2cccc-3c12 | -14 | 68* | 22
COc1cc(NC(=O)NCCOc2ccc3nnc(-c4ccccc4)n3n2)cc(OC)c1 | / | / | 4
Cc1cccc(N=Nc2ccc(N(C)C)cc2)c1 | 7 | -5 | 55*
Cc1oncc1C(=O)N1CCN(C(=O)c2cnn3ccccc23)CC1 | / | / | -9
CO/N=C/c1ccc(Sc2ccccc2N)c([N+](=O)[O-])c1 | 2 | 4 | /
COc1cc(-c2cccc(Cl)c2)nc2ccc(NS(=O)(=O)c3ccc(NC(C)=O)cc3)cc12 | / | / | 2
COc1cc(Cl)cc(C(c2c(C(=O)O)[nH]c3ccccc23)c2c(C(=O)O)[nH]c3ccccc23)c1O | 5 | 1 | 6
CN(C)CCN(C(=O)c1ccc(S(=O)(=O)N(C)c2ccccc2)cc1)c1nc2cc3c(cc2s1)OCO3 | -3 | 2 | 36*
COc1ccc(C2NCCc3c2[nH]c2ccccc32)cc1CN1CCc2cc(OC)c(OC)cc2C1C (stereo unspecified) | -4 | 8 | 44*
COc1ccc(C)c2sc(N(CCN(C)C)C(=O)c3ccc4ccccc4c3)nc12 | -1 | -8 | 43*!
SMILES | 3CLpro inhibitor | BJeLR lethal | SSB-PriA inh
CCC(=O)NCc1ccc2c(c1)cc(C)n2C | / | / | -6
C[C@H]1CCCN(S(=O)(=O)c2ccc(C(=O)Nc3nnc(Cc4cccs4)o3)cc2)C1 | / | / | 91*
COc1ccc(-c2sc(Nc3ccccc3)n[n+]2-c2ccc(F)cc2)cc1Br | 0 | 13 | -1
COc1cccc(C=NNc2ncnc3scc(-c4ccccc4)c23)c1O | / | / | 44
COc1ccc2nc(-c3ccc(C)c(NC(=O)c4ccccc4C(F)(F)F)c3)cn2n1 | / | / | 1
COc1ccc(-c2cc3nc(C)n(N)c(=O)c3s2)cc1 | -1 | 99* | -2
O=C(Nc1nc(-c2ccc(-c3ccccc3)cc2)cs1)C1=COCCO1 | 1 | 14 | -3
COc1cccc(/C=N/Nc2ncnc(Cl)c2N)c1O | -2 | 56* | /
COc1ccc(Cl)cc1Nc1nnc(-c2ccncc2)s1 | -5 | 4 | 1
COC(=O)C(Cc1ccccc1)NC(=O)c1cc(=O)[nH]c2ccccc12 (stereo unspecified) | -1 | -3 | -3
COc1ccccc1C1=NNC(=Nc2cccc(S(=O)(=O)N(C)C)c2)SC1 | 2 | -11 | 43*
Nc1nc(CCl)nc(Nc2ccc3ccccc3c2)n1 | 2 | 114* | -2
CCCNC(=O)C(=O)NCCc1ccc2c(c1)CCCN2CCC | / | / | 3
Cc1ccc(-c2nc(C#N)c(N3CCCCCC3)o2)cc1 | / | / | 99*
CC1CCN(c2cc(N3CCc4ccccc4C3)c(F)cc2[N+](=O)[O-])CC1 | / | / | 57
O=C(CSc1nnc(-c2cccc(Cl)c2)o1)Nc1ccc(C(F)(F)F)cc1 | / | / | -2
CC1(C)C2CC=C(C=NNC(=S)Nc3cccnc3)C1C2 (stereo unspecified) | / | / | -7
Cc1nnsc1C(=O)NCCNc1ccc(-n2cccc2)nn1 | / | / | 0
O=[N+]([O-])c1c(Nc2cccc(O)c2)cc(Cl)c2nonc12 | -1 | 79* | 3
O=S(=O)(NCCCn1ccnc1)c1cccc2cnccc12 | / | / | 41*
Cc1ccc(C(=O)O)cc1N1C(=O)c2cccc3c([N+](=O)[O-])ccc(c23)C1=O | 2 | -1 | -11
CCCCNc1c([N+](=O)[O-])cc(C(=O)O)cc1[N+](=O)[O-] | 4 | 0 | -1
COc1cc2ccccc2cc1C(=O)N(CCN(C)C)c1nc2ccc(Br)cc2s1 | -9 | -1 | 49*
Cc1ccc(C=NNc2nc3ccccc3[nH]2)s1 | / | / | 9
O=C(NCCn1cnc2ccsc2c1=O)c1cc(-c2cccnc2)on1 | / | / | -6
SMILES | 3CLpro inhibitor | BJeLR lethal | SSB-PriA inh
O=C(/C=C/c1ccccc1Cl)Nc1ccncc1 | -4 | 6 | 2
COCCNC(=O)N[C@H]1CC(=O)N(C2CC2)C1 | / | / | -7
Cn1nc(C2CC2)cc1N1CCN(C(=O)c2ccc(S(=O)(=O)N3CCCC3)cc2)CC1 | / | / | -7
Cn1cc(S(=O)(=O)NCc2ccc(C(=O)c3ccco3)s2)cn1 | / | / | -19
O=C(O)Cn1cc(/C=C2\C(=O)NC(=O)N(c3ccc(Cl)cc3)C2=O)c2ccccc21 | 4 | 7 | -5
Cc1cccc(Nc2nc(-c3ccccn3)cs2)n1 | 2 | -1 | 95*
CCNC(=O)N1CCCC1CS(=O)(=O)c1ccccc1 (stereo unspecified) | / | / | -29
Cc1cccc(C(=O)Nc2nc(-c3ccccn3)cs2)c1[N+](=O)[O-] | / | / | 97*
CCOC(=O)c1c(NC(=O)/C=C/c2ccccc2)sc2c1CCCCC2 | / | / | -11
CCc1nc(N)nc(N)c1-c1ccc(Cl)cc1 | 2 | 62* | 0
CCCN1C(=O)C(C)(C)COc2ccc(NS(=O)(=O)c3cc(F)ccc3F)cc21 | / | / | 5
CCC(=O)Nc1nnc(S(=O)(=O)N2CCCC2)s1 | -1 | 3 | 1
CC(C)Sc1ccc(CC(=O)NCC#CCN2CCc3ccccc3C2)cc1 | / | / | 0
CCCN1CCCc2cc(CCNC(=O)CCc3ccccc3)ccc21 | / | / | 62
C#CCn1c(=NC(=O)c2ccc([N+](=O)[O-])o2)sc2cccc(Cl)c21 | / | / | -3
C=CCOc1ccccc1CN(C(=O)CCl)c1ccc2c(c1)OCO2 | 3 | 125* | -3
COc1ccccc1-n1ccn(CC(=O)Nc2ccc(Br)cc2F)c(=O)c1=O | / | / | -6
CCCC(=O)Nc1cc(=O)n(C)c(=O)n1C | -1 | 1 | -20
CCCN1CCCc2cc(CCNC(=O)OC)ccc21 | / | / | 64*

Screening results (PubChem BioAssay)
